Test [1] in a line: NCI Yeast Anticancer Drug Screen. Data for the rad50 strain (AID 155).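 Also: 0% = growth of vehicle-only cultures of the same strain.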 Conditions: S. cerevisiae rad50 strain growth inhibition, stronger effect = higher value. Put shortly:
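Compounds were tested on a yeast strain with an engineered DNA damage repair alteration; the reported value is growth inhibition normalised to vehicle treatment.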

Test [2] is described as follows: NCI Yeast Anticancer Drug Screen. Data for the mec2-1 strain (AID 157). Conditions: S. cerevisiae mec2-1 strain, stronger effect = higher value. Put shortly: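 Compounds were applied to mec2-1 yeast cells. Their growth was then compared with that of vehicle-treated cultures to give growth inhibition.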
The nature of test [3]: NCI Yeast Anticancer Drug Screen. Data for the sgs1 mgt1 strain (AID 161).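 Also: 0% = growth of cultures given vehicle only.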 Conditions: S. cerevisiae sgs1 mgt1 strain, stronger effect = higher value. Put shortly: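 Percent growth inhibition was derived by comparing compound-exposed mutant yeast with vehicle-exposed cultures. The strain carries alterations in DNA damage repair.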
A short description of test [4]: NCI Yeast Anticancer Drug Screen. Data for the cln2 rad14 strain (AID 165).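 Also: 0% = growth equal to vehicle treated cultures.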 Conditions: S. cerevisiae cln2 rad14 strain, stronger effect = higher value. Put shortly:
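Strain: cln2 rad14 yeast, altered in cell cycle control and DNA damage repair. Read-out: growth inhibition vs vehicle.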

Test [5] can be described thus: NCI Yeast Anticancer Drug Screen. Data for the bub3 strain (AID 167). Conditions: S. cerevisiae bub3 mutant strain, stronger effect = higher value. The method, boiled down: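 Growth of a checkpoint-deficient yeast mutant is measured after compound exposure. Values represent inhibition relative to vehicle.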
The nature of test [6]: NCI Yeast Anticancer Drug Screen. Data for the mlh1 rad18 strain (AID 175). Conditions: S. cerevisiae mlh1 rad18 strain growth inhibition, stronger effect = higher value. The method, boiled down: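 A repair-deficient yeast strain is exposed to test compound, and growth is scored relative to vehicle-treated controls.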
Where [7] appears, read: at 5.0 µM (retest, dose inferred, filed as 0.5).
[8] abbreviates: at 50.0 µM (retest, dose inferred, filed as 5.0).

Nine compounds from PubChem BioAssay (NCI) can be followed below.

Structures are written as SMILES. The panel holds about 79,000 compounds, 15% with a hit somewhere; the sample as a whole holds those more often. A number with no mark means an inactive call. The source made the active and inactive calls. Rule as the data show it: active = growth inhibition above about 70%; inactive = the rest.

Regarding `c1cc(SSc2ccncc2)ccn1`, the growth inhibition is 47% in test [1] (setting [7]); 100% (active) in test [1] (setting [8]); 51.1% in test [1] (at 50.0 µM); 50% in test [2] (setting [7]); 100% (active) in test [2] (setting [8]); 85.5% (active) in test [2] (at 50.0 µM). Besides, the growth inhibition in test [3] (setting [7]) is 55%; in test [3] (setting [8]), 100% (active); in test [3] (at 50.0 µM), 56.8%; in test [4] (setting [7]), 34%; in test [4] (setting [8]), 97% (active); in test [4] (at 50.0 µM), 42%. Also, the growth inhibition was 45% in test [5] (setting [7]); 69% in test [5] (setting [8]); 92.6% (active) in test [5] (at 50.0 µM); 65% in test [6] (setting [7]); 100% (active) in test [6] (setting [8]); 82.1% (active) in test [6] (at 50.0 µM).
Regarding `CCOc1c(N=Nc2ccc(Cl)cc2)c(-c2ccccc2)nn1C(N)=S`, the growth inhibition was 3% in test [1] (setting [7]); 90% (active) in test [1] (setting [8]); 93.4% (active) in test [1] (at 50.0 µM); -11% in test [2] (setting [7]); 89% (active) in test [2] (setting [8]); 94.7% (active) in test [2] (at 50.0 µM). For the same compound, the growth inhibition in test [3] (setting [7]) is 18%; in test [3] (setting [8]), 92% (active); in test [3] (at 50.0 µM), 93.9% (active); in test [4] (setting [7]), -13%; in test [4] (setting [8]) it was 87% (active); in test [4] (at 50.0 µM) it was 93.3% (active). For the same compound, the growth inhibition in test [5] (setting [7]) was 1%; in test [5] (setting [8]) it was 92% (active); in test [5] (at 50.0 µM), 92.4% (active); in test [6] (setting [7]) it was 0%; in test [6] (setting [8]), 90% (active); in test [6] (at 50.0 µM), 93.1% (active).
Turning to `Cc1[nH]nc(C(=O)N(C)C)c1N=NN(C)C`, the growth inhibition was -61% in test [1] (setting [7]); 93% (active) in test [1] (setting [8]); 97.8% (active) in test [1] (at 50.0 µM); -44% in test [2] (setting [7]); 91% (active) in test [2] (setting [8]); 88.8% (active) in test [2] (at 50.0 µM). Further, the growth inhibition in test [3] (setting [7]) was -43%; in test [3] (setting [8]), 88% (active); in test [3] (at 50.0 µM) it was 82% (active); in test [4] (setting [7]), -50%; in test [4] (setting [8]), 78% (active); in test [4] (at 50.0 µM), 79.8% (active). The growth inhibition in test [5] (setting [7]) is -65%; in test [5] (setting [8]) it was 83% (active); in test [5] (at 50.0 µM), 79.2% (active); in test [6] (setting [7]) it was -105%; in test [6] (setting [8]) it was 90% (active); in test [6] (at 50.0 µM), 95.6% (active).
`O=C(O)c1cc2ccc3cccc4ccc(c1)c2c34`: the growth inhibition in test [1] (setting [7]) was 4%; in test [1] (setting [8]), 93% (active); in test [1] (at 50.0 µM) it was 80.3% (active); in test [2] (setting [7]), 1%; in test [2] (setting [8]), 89% (active); in test [2] (at 50.0 µM), 70.7% (active). The growth inhibition in test [3] (setting [7]) is 3%; in test [3] (setting [8]), 94% (active); in test [3] (at 50.0 µM), 87.3% (active); in test [4] (setting [7]) it was -4%; in test [4] (setting [8]), 92% (active); in test [4] (at 50.0 µM), 77.8% (active). Besides, the growth inhibition in test [5] (setting [7]) is -3%; in test [5] (setting [8]), 90% (active); in test [5] (at 50.0 µM), 88.4% (active); in test [6] (setting [7]), 9%; in test [6] (setting [8]), 94% (active); in test [6] (at 50.0 µM) it was 86% (active).
Take `CC(C)(C)OC(=O)N(CCCCNC(=O)OCc1ccccc1)CCCNC(=O)OCc1ccccc1`: the growth inhibition was 9% in test [1] (setting [7]); 9% in test [1] (setting [8]); 23.1% in test [1] (at 50.0 µM); 7% in test [2] (setting [7]); -4% in test [2] (setting [8]); 14.8% in test [2] (at 50.0 µM). Besides, the growth inhibition is -19% in test [3] (setting [7]); -3% in test [3] (setting [8]); -1.15% in test [3] (at 50.0 µM); 0% in test [4] (setting [7]); 18% in test [4] (setting [8]); -0.85% in test [4] (at 50.0 µM). For the same compound, the growth inhibition is 2% in test [5] (setting [7]); -1% in test [5] (setting [8]); -13.4% in test [5] (at 50.0 µM); 9% in test [6] (setting [7]); 9% in test [6] (setting [8]); -57.7% in test [6] (at 50.0 µM).
Take `OCCCNc1nc2c(Cl)cc(Cl)cc2c2ccccc12`: the growth inhibition is 16% in test [1] (setting [7]); 49% in test [1] (setting [8]); 50% in test [1] (at 50.0 µM); 6% in test [2] (setting [7]); 28% in test [2] (setting [8]); 15.4% in test [2] (at 50.0 µM). The growth inhibition is 8% in test [3] (setting [7]); 30% in test [3] (setting [8]); 72.7% (active) in test [3] (at 50.0 µM); -6% in test [4] (setting [7]); -16% in test [4] (setting [8]); 19.4% in test [4] (at 50.0 µM). In addition, the growth inhibition is -6% in test [5] (setting [7]); -5% in test [5] (setting [8]); 76.2% (active) in test [5] (at 50.0 µM); 4% in test [6] (setting [7]); 30% in test [6] (setting [8]); 92.8% (active) in test [6] (at 50.0 µM).
As for `COc1ccc2c(c1)C(=O)C[C@@H]1[C@](C)(C#N)CCC[C@]21C`, the growth inhibition is 3% in test [1] (setting [7]); 31% in test [1] (setting [8]); 47.1% in test [1] (at 50.0 µM); 3% in test [2] (setting [7]); 2% in test [2] (setting [8]); -4.95% in test [2] (at 50.0 µM). The growth inhibition in test [3] (setting [7]) is 3%; in test [3] (setting [8]), 19%; in test [3] (at 50.0 µM), 33.4%; in test [4] (setting [7]) it was 5%; in test [4] (setting [8]), 10%; in test [4] (at 50.0 µM), -2.7%. The growth inhibition in test [5] (setting [7]) is 5%; in test [5] (setting [8]), 34%; in test [5] (at 50.0 µM), 69.8%; in test [6] (setting [7]) it was 7%; in test [6] (setting [8]), 13%; in test [6] (at 50.0 µM), 47.7%.
As for `CC1(C)CCCC12C=NCC2` (configuration not stated), the growth inhibition in test [1] (setting [7]) is 2%; in test [1] (setting [8]) it was 16%; in test [1] (at 50.0 µM) it was 17.8%; in test [2] (setting [7]), -2%; in test [2] (setting [8]), 18%; in test [2] (at 50.0 µM), -1.15%. Besides, the growth inhibition in test [3] (setting [7]) is -1%; in test [3] (setting [8]), 11%; in test [3] (at 50.0 µM) it was 31.9%; in test [4] (setting [7]), 1%; in test [4] (setting [8]), 1%; in test [4] (at 50.0 µM) it was -3.95%. For the same compound, the growth inhibition was 2% in test [5] (setting [7]); 10% in test [5] (setting [8]); 43.1% in test [5] (at 50.0 µM); -28% in test [6] (setting [7]); 27% in test [6] (setting [8]); 22.9% in test [6] (at 50.0 µM).
In the case of `COC(=O)C(CBr)CBr`, the growth inhibition is 25% in test [1] (setting [7]); 100% (active) in test [1] (setting [8]); -20.9% in test [1] (at 50.0 µM); 34% in test [2] (setting [7]); 99% (active) in test [2] (setting [8]); 9.55% in test [2] (at 50.0 µM). For the same compound, the growth inhibition is 22% in test [3] (setting [7]); 98% (active) in test [3] (setting [8]); -5.25% in test [3] (at 50.0 µM); 21% in test [4] (setting [7]); 99% (active) in test [4] (setting [8]); 10.7% in test [4] (at 50.0 µM). Moreover, the growth inhibition in test [5] (setting [7]) is 47%; in test [5] (setting [8]), 100% (active); in test [5] (at 50.0 µM), 5.8%; in test [6] (setting [7]), 39%; in test [6] (setting [8]) it was 99% (active); in test [6] (at 50.0 µM), -14.7%.
